Laboratory results: PubChem BioAssay (NCATS)
Records with an inconclusive call do not appear. Where a call stands in place of a potency, no number is given. Active and inactive are the calls of the source. The call rests on the fitted dose curve; in most records, active means well fitted inhibition curve with a large enough effect; inconclusive means small, poorly fitted or top-dose-only effect; inactive means no such curve, though single readings can be large or run the other way. Bridge positions count the residues as written; N and C are the ends. Square brackets hold non-standard residues; d marks the D form. Side chains are listed from the residue outwards. Peptide text beside a SMILES is read from it. * marks the point of attachment. ξ: configuration not given here. Phg(4-OMe) = COc1ccc([C@H](N)C(=O)O)cc1; d(aIle) = CC[C@H](C)[C@@H](N)C(=O)O; d(aThr) = C[C@@H](O)[C@@H](N)C(=O)O; NMeF = CN[C@@H](Cc1ccccc1)C(=O)O; Isobutyryl = CC(C)C(=O)*; ξL = CC(C)CC(N)C(=O)O

molecular target: Nuclear receptor subfamily 1 group I member 3 (Homo sapiens) (UniProt Q14994); experiment: qHTS for Constitutive Androstane Receptor (CAR) Antagonist screened against the NCATS CANVASS Library (AID 1347372); conditions: HepG2-hCAR-CYP2B6 luciferase, CITCO-stimulated antagonist mode; series mostly up to 46.1 µM
Sequence (Q14994 whole entry, looked up): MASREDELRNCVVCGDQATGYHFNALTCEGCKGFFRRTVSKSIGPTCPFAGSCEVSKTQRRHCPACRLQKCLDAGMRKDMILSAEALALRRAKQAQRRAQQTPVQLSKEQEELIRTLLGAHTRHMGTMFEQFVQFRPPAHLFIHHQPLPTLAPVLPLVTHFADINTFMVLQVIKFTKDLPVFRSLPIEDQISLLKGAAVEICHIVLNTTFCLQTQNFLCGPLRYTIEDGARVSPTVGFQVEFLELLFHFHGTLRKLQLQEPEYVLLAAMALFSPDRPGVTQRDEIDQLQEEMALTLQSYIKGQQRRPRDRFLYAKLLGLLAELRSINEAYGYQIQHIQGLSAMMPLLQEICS
Excerpt: Natural products and their derivatives continue to be wellsprings of nascent therapeutic potential. However, many laboratories have limited resources for biological evaluation, leaving their previously isolated or synthesized compounds largely or completely untested. To address this issue, the Canvass library of natural products was assembled (https://tripod.nih.gov/canvass), in collaboration with academic and industry researchers, for quantitative high-throughput screening (qHTS) across a diverse set of cell-based and biochemical assays. The pure (>85% purity by liquid chromatography/mass spectrometry [LC/MS]) Canvass library of 346 natural products were submitted by 45 academic laboratories and companies around the world. We collected pure natural products to circumvent deconvolution and structure elucidation due to time and resource limitations. The library was formatted into 1536-well plates and evaluated in 50 qHTS (in an 11-pnt concentration series) bioassays with broad scope of disease-relevant mechanisms. The resulting data set from 50 different assays was then systematically analyzed to identify overall trends and specific natural products with interesting biological activities. Reported herein are the results of each individual qHTS and their corresponding assay protocol. The constitutive androstane receptor (CAR) is a nuclear receptor which regulates multiple drug metabolizing enzymes (DMEs) and transporters. Activating CAR will generally increase the transcription and subsequent translation of CYP2B6 and CYP3A4. These two DMEs represent about 50% of the drug metabolizing potential in the body. […] Recently, there have also been studies performed indicating CARs role in energy metabolism and cancer therapy. Therefore, inducing or inhibiting CAR's activity could have a potential effect on diabetes and/or cancer. National Center for Advancing Translational Sciences (NCATS), Rockville, MD National Institute of Health (NIH), Bethesda, Maryland
Material: A double-stable (hCAR and CYP2B6-2.2kb) transfected cell line, derived from human hepatoma (HepG2) cells, was utilized for the duration of the quantitative high-throughput screens. The HepG2-CYP2B6-hCAR cells suspended in DMEM culture medium supplemented with 10% FBS, 5 ug/mL blasticidin, 0.5 mg/mL geneticin, 100 U/mL penicillin and 100 ug/mL streptomycin. CAR Antagonist assay protocol: 1. In a 1536 well, tissue culture treated white solid bottom plates (Greiner Bio-One North America), 4 uL of engineered HepG2-hCAR-CYP2B6 cell solution (final concentration 2500 cells / well) was dispensed using the Multidrop Combi dispenser (Thermo Fisher Scientific). 2. The assay plates were incubated for 4hr at 37C, 5% CO2 to allow the cells to acclimate and attach. 3. Compounds were pin transferred (~23 nL volume) to the assay plates via Wako Pin-tool (Wako Automation, Richmond VA) equipped with a 1536 pin head. The compounds were transferred to columns 5-48 resulting in a final concentration ranging from 0.6nM to 92uM. 4. One uL of CITCO, was added using a Flying Reagent Dispenser to generate a final concentration of 50 nM CITCO inside each well. 5. The assay plates were incubated at 37C, 5% CO2 for 24hr. 6. To measure cell viability, 1 uL of CellTiter-Fluor (Promega) reagent was then added to the assay plates (column 1-48, rows 1-32). The assay plates were incubated for 1hr at 37C, 5% CO2. 7. A first readout of fluorescence signal was acquired via the ViewLux (PerkinElmer) plate reader using a FITC dichroic mirror, excitation 405/10 nm filter, and emission 540/25 nm filter; and using 65 light energy, 1 second exposure, and 2x binning settings. 8. To measure CAR activation, 4 uL of ONE-Glo reagent (Promega) was added to the assay plates (column 1-48, rows 1-32). The assay plates were further incubated at room temperature for 30 min. 9. A second readout of luminescence signal was acquired via the ViewLux plate reader using a clear emission filter, 10 second exposure, 2x binning settings. […]
Potency means the concentration at half of the fitted maximal effect.

Q: `C/C1=C/[C@@H](C)[C@H](O)C/C=C/CC/C=C/C(=O)O[C@@H]1[C@H](C)C(=O)CCCC1CC(=O)NC(=O)C1` was tested. Which Potency did it give?
A: Its Potency is “inactive”.

Q: `COc1ccc([C@@H]2c3cc4c(cc3C[C@H](C)C2C)OCO4)cc1OC` (stereo not given in full) was tested. Which Potency did it give?
A: The Potency was “inactive”.

Q: Which Potency does the source give for `C/C(=C\[C@@H](C)CC/C=C/CC/C=C/C(=O)O)[C@@H](O)[C@H](C)C(=O)CCCC1CC(=O)NC(=O)C1` here?
A: The Potency was “inactive”.

Q: With `CCC(=O)N[C@@H](C[C@H](C)C(Cl)(Cl)Cl)C(=O)N1C(=O)C=C(OC)[C@@H]1C[C@H](C)CCl` as the compound, how does the Potency read?
A: The Potency was 10.5 µM (active).

Q: For `C[C@@]12CCC[C@@](C)(C(=O)OP(=O)(O)OC[C@H]3O[C@@H](n4cnc5c(N)ncnc54)[C@H](O)[C@@H]3O)[C@H]1C[C@@H](O)[C@@]13C[C@@H](CC[C@@H]21)[C@](C)(O)C3`, which Potency is on record?
A: Its Potency is “inactive”.

Q: `COc1cc2oc3ccccc3c(=O)c2cc1OC` was tested. Which Potency did it give?
A: Its Potency is “inactive”.

Q: `COc1ccc(-c2oc3cc(OC)cc(OC)c3c(=O)c2O)cc1` was tested. Which Potency did it give?
A: The Potency was “inactive”.

Q: How did the Potency turn out when `C=C[C@]1(C)CC[C@@H]([C@H](C)C(=O)CC=C(C)C)O1` was run?
A: Its Potency is “inactive”.

Q: For `C[C@H](CCC(O)C(C)(O)CO)[C@@]1(O)CC[C@@]2(C)C3=C(CC[C@@]21C)[C@@]1(C)CCC(OC(=O)CCC(=O)O)C(C)(C)[C@@H]1CC3` (stereo not given in full), which Potency is on record?
A: Its Potency is “inactive”.

Q: For `C=CC(CCCCC)C1C(=O)NC(=O)C1C(=O)C1C2C(C)CC(C(=O)O)CC2CC1(O)C(=O)/C=C/C` (stereo not given), which Potency is on record?
A: Its Potency is “inactive”.

Q: How did the Potency turn out when `C/C(=C\[C@H](C)C(=O)C[C@H](O)CC1CC(=O)NC(=O)C1)[C@@H]1OC(=O)CCCC/C=C/[C@@H](O)C[C@@H]1C` was run?
A: The Potency was 14.8 µM (active).

Q: With `O=C1CC(c2ccc(O)cc2)Oc2cc(O)cc(O)c21` (stereo not given) as the compound, how does the Potency read?
A: The Potency was “inactive”.

Q: With `CCC(C)=C1OC(=O)[C@H](C)[C@H](O)[C@H](Cc2cccnc2)NC(=O)C(NC(=O)c2ncccc2O)C(C)OC1=O` (stereo not given in full) as the compound, how does the Potency read?
A: The Potency was “inactive”.

Q: How did the Potency turn out when `CC(C)=CCCC(C)(O)[C@H]1CC=C(C)C(O)C1` (stereo not given in full) was run?
A: Its Potency is “inactive”.

Q: With `C/C=C/C(=O)C1(O)CC2CC(C(=O)O)CC(C)C2C1C1=C2C(=O)NC(=O)C2=C(CCCCC)C(C)O1` (stereo not given) as the compound, how does the Potency read?
A: Its Potency is “inactive”.

Q: For `O=C1CC2OCC=C3CN4C5CC3C2[C@@H]2N1c1ccccc1[C@]52C[C@@H]4C1=C[C@H]2C3CC4N(CC[C@@]45c4ccccc4N(C1=O)[C@@H]25)C/C3=C/CO` (stereo not given in full), which Potency is on record?
A: The Potency was “inactive”.

Q: `CN1CCc2cc3c(c4c2C1(C)C(=O)c1cc(O)ccc1-4)OCO3` (stereo not given) was tested. Which Potency did it give?
A: Its Potency is “inactive”.

Q: Which Potency does the source give for `C=C[C@@]1(C)CC[C@@H]([C@H](C)C(C)=O)O1` here?
A: Its Potency is “inactive”.

Q: `CC(C)[C@@H]1CC(=O)c2coc3c2[C@H]1C[C@@H](C)C3=O` was tested. Which Potency did it give?
A: Its Potency is “inactive”.

Q: With `C[C@]12CCC[C@](C)(C(=O)O)[C@@H]1CC[C@@]1(C)c3cocc3CC[C@H]21` as the compound, how does the Potency read?
A: Its Potency is “inactive”.

Q: For `CC(C)=CCC[C@]1(C)[C@H]2CC(=O)[C@@]3(CO3)[C@@H]1C2`, which Potency is on record?
A: Its Potency is “inactive”.

Q: Which Potency does the source give for `CC1=C2CC[C@]3(C)[C@H](CC=C4[C@@H]5CC(C)(C)CC[C@@H]5C(=O)[C@H](O)[C@]43C)[C@@]2(C)C=C(O)C1=O` here?
A: Its Potency is “inactive”.

Q: Which Potency does the source give for `CO[C@@H](C[C@@H](C)[C@@H](O)/C=C/C=C/CNC(=O)C(C)(C)[C@H](O)\C(C)=C/C=C\C=C\Cc1cnco1)[C@]1(O)[C@@H](C)C(=O)N(C)[C@@]12COC2=O` here?
A: The Potency was “inactive”.

Q: With `C=C[C@]1(C)CC[C@@H]([C@H](C)C(=O)/C=C/C(C)(C)O)O1` as the compound, how does the Potency read?
A: The Potency was “inactive”.

Q: `COc1c(O)cc2c(c1O)C(=O)c1c(coc1C)C2=O` was tested. Which Potency did it give?
A: Its Potency is “inactive”.

Q: `C=C1CCC2C(C)(C(=O)O)CCC(CC/C(C)=C/C(=O)NC(CCC(N)=O)C(=O)O)[C@@]2(C)C1` (stereo not given in full) was tested. Which Potency did it give?
A: Its Potency is “inactive”.

Q: Which Potency does the source give for `CC[C@H](C)[C@H]1NC(=O)[C@@H](NC(=O)C(C)C)[C@@H](C)OC(=O)[C@H](COC(=O)CNC(C)=O)NC(=O)[C@@H]([C@@H](C)O)NC(=O)[C@H](Cc2ccccc2)N(C)C(=O)[C@H](c2ccc(OC)cc2)NC1=O` (Isobutyryl-T[d(aIle)][Phg(4-OMe)][NMeF][d(aThr)]S([Gly-Ac]); ester 1-C) here?
A: Its Potency is “inactive”.

Q: With `COc1cc(O)c(C(=O)[C@@H]2[C@H](CC=C(C)C)C(C)=CC[C@H]2c2ccccc2)c(O)c1` as the compound, how does the Potency read?
A: The Potency was 33.1 µM (active).

Q: Which Potency does the source give for `C/C=C(/C)c1c(Cl)c(O)c(C)c2c1Oc1c(Cl)c(O)c(Cl)c(C)c1C(=O)O2` here?
A: The Potency was “inactive”.

Q: Which Potency does the source give for `CO/C=C/C(=O)c1cc2cnc3c(N)cc(=NC(=O)C(C)C)c([nH]1)c23` here?
A: The Potency was 0.295 µM (active).

Q: How did the Potency turn out when `CC[C@H]1[C@@H](C)[C@@H](c2cc(OC)c(OC)cc2OC)[C@H](C)[C@@H](c2cc(OC)c(OC)cc2OC)[C@@]12C=C(OC)C(=O)C=C2OC` was run?
A: The Potency was “inactive”.

Q: Which Potency does the source give for `CC[C@@H](C)[C@H]1NC(=O)C(CC(C)C)NC(=O)[C@@H](CC(C)C)NC(=O)[C@H](Cc2c[nH]c3ccccc23)NC(=O)CNC(=O)[C@@H](CC(N)=O)NC1=O` (stereo partly drawn) (cyclo(GW[dL][ξL][dI][dN])) here?
A: Its Potency is “inactive”.

Q: With `COc1ccc([C@@H]2c3cc4c(cc3C(=O)C(C)C2C)OCO4)cc1OC` (stereo not given in full) as the compound, how does the Potency read?
A: Its Potency is “inactive”.

Q: `C/C(=C\[C@H](C)C(=O)C[C@H](O)CC1CC(=O)NC(=O)C1)[C@@H]1OC(=O)CCCC/C=C/C[C@@H](O)[C@@H]1C` was tested. Which Potency did it give?
A: The Potency was 13.2 µM (active).

Q: How did the Potency turn out when `C/C1=C/[C@@H](C)[C@H](O)[C@@H](O)/C=C/CC/C=C/C(=O)O[C@@H]1[C@H](C)C(=O)/C=C/CC1CC(=O)NC(=O)C1` was run?
A: The Potency was 2.09 µM (active).

Q: With `C/C(=C\[C@H](C)C(=O)/C=C/CC1CC(=O)NC(=O)C1)[C@@H]1OC(=O)CCCC/C=C/[C@H](O)[C@@H](O)[C@@H]1C` as the compound, how does the Potency read?
A: Its Potency is “inactive”.

Q: For `COc1ccc([C@@H]2c3cc4c(cc3C(=O)[C@H](C)C2C)OCO4)cc1OC` (stereo not given in full), which Potency is on record?
A: The Potency was “inactive”.

Q: With `O=C(OC[C@H]1O[C@@H](OC(=O)c2cc(O)c(O)c(O)c2)[C@H](OC(=O)c2cc(O)c(O)c(O)c2)[C@@H](OC(=O)c2cc(O)c(O)c(O)c2)[C@@H]1OC(=O)c1cc(O)c(O)c(O)c1)c1cc(O)c(O)c(O)c1` as the compound, how does the Potency read?
A: The Potency was “inactive”.

Q: How did the Potency turn out when `O=c1cc(-c2ccc(O)cc2)oc2cc(O)c([C@@H]3OC(CO)[C@H](O)[C@@H](O)[C@H]3O)c(O)c12` (stereo not given in full) was run?
A: The Potency was “inactive”.

Q: Which Potency does the source give for `Cc1cc(O)cc2c1C(=O)c1c(O)cc(O)cc1C2=O` here?
A: Its Potency is “inactive”.
